# Tau FP inhib: inhibitors of human tau fibril formation. P10636. K18 P301L tau heparin fibrillization, Alexa594 FP, 6 h. Potency, µM (top dose mostly 57.7 µM), inactives show at the top dose activity, negative = inhibition, usual class: inhibitors. 0.39% of 280,000 active. AID 1468; further: potency means the concentration at half of the fitted maximal effect; nearly all actives have a fitted effect of over 55% in size
# Target sequence (P10636 561-689 P618L limits assumed): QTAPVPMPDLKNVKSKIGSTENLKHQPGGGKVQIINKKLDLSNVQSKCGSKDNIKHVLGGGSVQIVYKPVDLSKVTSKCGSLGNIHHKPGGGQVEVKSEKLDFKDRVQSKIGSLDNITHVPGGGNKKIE
#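 Recombinant K18 P301L […], labeled with Alexa 594 at 0.24 uM over 15 uM unlabeled; heparin inducer 20 uM final; 37 C, 6 hr; FP endpoint.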
# Tau fluor counter: counter-screen for tau fibril formation inhibitors; tau K18 P301L Alexa594 fluorescence, heparin fibrillization; Potency, µM (doses to about 57.7 µM), for the others: at the highest dose activity change, negative = decrease; 0.93% of 280,000 active; further: potency means the concentration at half of the fitted maximal effect; nearly all actives have a fitted effect of over 55% in size
#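 Human K18 P301L tau (15 uM unlabeled plus 0.24 uM Alexa 594-labeled, final) in 100 mM sodium acetate pH 7 was mixed with compound and 20 uM heparin and incubated 6 hr at 37 C.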
# TR SRC2 fluor cs: Texas Red fluorescence interference in TRb-SRC2 counter-screen; TRb/SRC2 Texas Red total fluorescence interference; Potency, µM (series often up to 106 µM), inactives show at the top dose fluorescence change, negative = quenching; 0.29% of 280,000 active; active means well fitted curve in either direction with a large enough effect; inconclusive means small, poorly fitted or top-dose-only effect; further: potency means the concentration at half of the fitted maximal effect
#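 Human TRβ ligand-binding domain (0.6 uM) and Texas Red SRC2 peptide (20 nM) in Tris buffer with 1 uM T3 and 5% DMSO were incubated with pinned compound for 5 hr at ambient temperature. Total fluorescence was computed as S + 2P (555/632 nm).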
# Tau ThT inhib: tau fibrillization inhibition (ThT binding). recombinant tau K18 P301L (four-repeat tau fragment), heparin-induced fibrillization, ThT fluorescence. Potency, µM (titrated, usually from 57.4 µM), for inactives: at the top dose activity, negative = inhibition, usual class: inhibitors. 2.1% of 270,000 active; further: potency means the concentration at half of the fitted maximal effect; nearly all actives have a fitted effect of over 55% in size
#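 Heparin-induced fibrillization of the P301L-mutant K18 repeat-domain fragment of human tau was followed by ThT binding in quantitative high-throughput format.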
# TRb SRC2 PPI: TRbeta-SRC2 interaction inhibition | Potency, µM (top dose mostly 106 µM), inactives show at the top dose activity change, negative = inhibition, actives largely listed as inhibitors | 0.065% of 280,000 active | TRbeta-SRC2 peptide binding, fluorescence polarization; receptor liganded with 1 µM T3 | P10828;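 further: potency means the concentration at half of the fitted maximal effect; plate controls were bound peptide for no effect and peptide without receptor for full effect; nearly all actives have a fitted effect of over 50% in size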
# Target sequence (P10828 whole entry, looked up): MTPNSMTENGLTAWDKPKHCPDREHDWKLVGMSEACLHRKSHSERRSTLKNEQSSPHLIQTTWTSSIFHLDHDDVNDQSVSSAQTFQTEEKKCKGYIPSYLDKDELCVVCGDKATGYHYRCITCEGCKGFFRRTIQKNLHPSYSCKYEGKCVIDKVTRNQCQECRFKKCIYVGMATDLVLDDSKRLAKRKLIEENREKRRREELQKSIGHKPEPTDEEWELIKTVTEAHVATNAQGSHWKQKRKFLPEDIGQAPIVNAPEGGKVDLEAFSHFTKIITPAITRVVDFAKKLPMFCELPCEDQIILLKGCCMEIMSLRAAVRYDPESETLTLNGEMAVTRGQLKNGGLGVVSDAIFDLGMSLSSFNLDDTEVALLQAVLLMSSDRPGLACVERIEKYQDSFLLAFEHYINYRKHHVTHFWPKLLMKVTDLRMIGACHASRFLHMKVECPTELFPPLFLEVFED
#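 Quantitative HTS by FP: 0.6 uM TRb LBD, 20 nM labeled SRC2 20-mer, 1 uM T3, 5% DMSO; 5 hr ambient incubation; % activity per concentration and potencies from concentration series.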
# PNC assembly inh: perinucleolar compartment assembly inhibition; PC3M PTB-GFP, PNC prevalence imaging, 16 h; active compounds read low; 3.1% of 140,000 active; activity change (PNC), negative = inhibition, % at 10 µM; AID 2417;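 active means readout at or below -70, meaning at least 70% loss of cells showing the perinucleolar compartment, a nuclear body marking cancer cells; inconclusive means readout between -30 and a set limit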;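 further: plate controls were DMSO wells for no effect and camptothecin positive control wells for full effect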
#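 Compounds are pinned in duplicate onto adhered PC3M cells stably expressing GFP-tagged PTB and incubated 16 h at 37 C. Cells are then fixed, nuclei stained with Hoechst, and PNC-positive cells counted.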
# An asterisk follows results filed as active; u = inconclusive; x = no result shown; [ ] = another dose, or the depositor's remark. The list is not random: actives were taken first. Their share in the collection is about 4.6%. Unless noted, the call rests on the fitted dose curve; in most records, active means well fitted curve in the direction sought with a large enough effect; inconclusive means small, poorly fitted or top-dose-only effect, or another doubt; inactive means no such curve, though single readings can be large; an effect the other way counts as inactive or inconclusive. Unless noted, on the % scale 0 is the no-effect control and ±100 the full control effect.
SMILES,Tau FP inhib,Tau fluor counter,TR SRC2 fluor cs,Tau ThT inhib,TRb SRC2 PPI,PNC assembly inh
CC(=O)Nc1ccc(NC(=O)C2(C)CC2(Cl)Cl)cc1 (stereo not drawn),-1.2%,3.1%,-0.1%,3.7%,-0.3%,x
COc1ccc(NC2=C(Cl)C(=O)N(c3ccccc3)C2=O)c(OC)c1,-11.3%,u,-6.4%,u,2.0%,x
CNC(=O)NC(=O)COC(=O)c1n[nH]c2ccccc12,-3.8%,-3.7%,-4.8%,-14.8%,1.0%,x
N#CC1=C(N)n2c(s/c(=C\c3cccs3)c2=O)=C(C#N)C1c1cccs1 (stereo not drawn),-7.1%,-27.5%,-6.3%,u,5.2%,-11.1
CCCCCCCCCCCCCCCC[N+](C)(C)CC,x,x,0.7%,x,9.1%,x
CN(C)C(=O)N1CCN(C(=O)N2CCOCC2)CC1,u,12.3%,-3.3%,13.3%,-7.8%,-100.0*
CSc1nnc2c3ccccc3n(CCc3ccccc3)c2n1,-0.1%,-12.0%,-1.2%,-7.4%,0.4%,-118.5*
O=C(CSc1nc(=O)n(Cc2ccco2)c2c1CCC2)Nc1ccccc1C(F)(F)F,-7.8%,-0.3%,-0.7%,-5.2%,0.9%,x
Nc1nc(CSc2nc3ccccc3s2)nc(N2CCOCC2)n1,2.4%,-7.2%,-0.9%,-11.8%,-3.0%,x
CC(=O)Nc1cccc(C(=O)/C=C/c2ccco2)c1,u,u,-11.3%,25.1µM*,9.7%,22.4
O=C(N1CCOCC1)n1cnc2ccccc21,2.8%,-0.2%,-7.1%,5.3%,-8.6%,-100.0*
O=[N+]([O-])c1ccccc1NCCNS(=O)(=O)c1ccc(Cl)cc1,1.2%,-12.2%,0.0%,-9.8%,-10.6%,42.3
COc1ccc(OC)c(NC(=O)c2c(NCc3ccc(C)o3)sc3c2CCCCC3)c1,u,u,-1.6%,25.1µM*,-0.5%,x
COc1ccccc1/C=C1\S/C(=N/NC(=O)c2cccc(Br)c2)NC1=O,1.3%,u,-8.6%,12.6µM*,11.2%,u
CC(=O)Nc1ccc(Nc2nc(-c3ccccc3)nc3ccccc23)cc1,-3.1%,14.1µM*[quencher],0.5%,u,0.6%,x
CCCCCCCCCCCC1=C(O)C(=O)C=C(O)C1=O,20µM*,11.2µM*[quencher],-3.9%,10µM*,-8.5%,x
O=C(N/N=C/c1ccco1)c1ccc(N2CCCC2=O)cc1,-4.3%,-9.6%,-0.7%,u,2.1%,-0.9
COc1ccc(NC(=O)c2c(NCc3cccs3)sc3c2CCCCC3)c(OC)c1,u,u,3.1%,25.1µM*,3.3%,x
O=C(/C=C/c1cccc(F)c1)Nc1cc(S(=O)(=O)N2CCOCC2)ccc1N1CCCC1,8.8%,-5.4%,-2.7%[53 µM],-3.7%,-1.2%[53 µM],-11.1
CC(=O)Nc1ccc(Nc2nc(C)c([N+](=O)[O-])c(N(C)c3ccccc3)n2)cc1,u,17.8µM*[quencher],-4.9%,15.8µM*,8.4%,x
O=c1cc(-c2ccc(O)cc2)oc2cc(O)ccc12,0.1%,-14.3%,-1.8%,-14.3%,-4.8%,x
O=C(/C=C/c1cccc(F)c1)c1ccc(N2CCOCC2)cc1,1.5%,u,2.4%,12.6µM*,5.4%,x
COc1ccc(/C=C/CN2CCN(Cc3ccc(F)cc3)C(CCO)C2)cc1 (stereo not drawn),3.1%,-6.2%,-5.9%,-8.1%,3.6%,x
O=C(Nc1ccc(N2CCCCC2)c(Cl)c1)c1ccc2c(c1)OCCO2,12.2%,14.1µM*[quencher],-0.3%,u,-2.2%,15.9
CCOC(=O)N1CCc2c(sc3c2c(=O)n(Cc2ccccc2)c(=O)n3CC(=O)Nc2cccc(CC)c2)C1,u,-26.9%,0.1%,6.0%,-5.4%,x
SMILES,Tau FP inhib,Tau fluor counter,TR SRC2 fluor cs,Tau ThT inhib,TRb SRC2 PPI,PNC assembly inh
Cc1cc([N+](=O)[O-])cc(C)c1OCC(=O)N/N=C/c1ccc(OC(=O)c2ccccc2)cc1,8.9%,-20.9%,-1.5%,-15.6%,-11.6%,-100.0*
COC/C=C/C1=CC2=CC(=O)C(C)(OC(=O)c3cnc4ccccc4n3)C(=O)C2=CN1CCc1ccccn1 (stereo not drawn),1.2%[11.6 µM],-12.1%[11.6 µM],-1.5%[11.2 µM],-3.8%[11.5 µM],3.3%[11.2 µM],x
O=C1Nc2ccc([N+](=O)[O-])cc2OC1CCN1CCN(c2ccccc2)CC1 (stereo not drawn),0.7%,-22.7%,-0.1%,10µM*,-7.1%,x
COc1ccc(NC(=O)CN2C(=O)c3ccccc3Sc3ccc(C(=O)N4CCOCC4)cc32)c(OC)c1,9.6%,-8.9%,-5.0%,-13.9%,-2.9%,x
Cc1cccc(NC(=O)/C(C#N)=C\c2cccnc2)c1,9.6%,-0.8%,0.1%,-16.2%,-11.2%,2.3
CC1CCN(CCc2nc3cc(NC(=O)Nc4ccccc4)ccc3n2C)CC1,-3.8%,-24.3%,-0.9%,-9.2%,-16.5%,-1.6
Cc1ccc2nc(N3CCN(C=O)CC3)nc(-c3ccccc3)c2c1,3.0%,-7.6%,-6.1%,u,-12.1%,-100.0*
Cc1ccc(CNC(=O)C2CCN(Cc3nc(-c4cccc(Br)c4)oc3C)CC2)cc1,-4.8%,-8.1%,0.1%,-2.4%,1.1%,x
CC(=O)N(Cc1ccc(F)cc1)C1=C(NCc2ccccc2)C(=O)c2ccccc2C1=O,-4.9%,u,-3.7%,28.2µM*,-8.6%,-12.5
Cc1ccc(S(=O)(=O)NNC(=O)C(=O)NNS(=O)(=O)c2ccc(C)cc2)cc1,8.1%,3.1%,-1.5%,4.6%,-2.5%,x
Cc1cccc2c(=O)c(C(=O)NCCCN3CCOCC3)c[nH]c12,6.4%,-0.5%,0.1%,-4.9%,-7.4%,-100.0*
CCC(=O)N1CCN(c2ccc(Cl)cc2NC(=O)Cc2ccc(Cl)cc2)CC1,5.0%,-17.7%,-1.3%,-13.3%,10.6%,-82.4*
O=C1OCC2OC(O)C(O)C(O)C2OC(=O)c2cc(O)c(O)c(O)c2-c2c(O)c(O)c3oc(=O)c4c(c(O)c(O)c5oc(=O)c2c3c54)-c2c1cc(O)c(O)c2O (stereo not drawn),u,u,-8.7%,7.94µM*,0.4%,x
O=C(Nc1ccccc1N1CCCC1)c1ccco1,5.0%,-3.6%,-4.9%,u,-3.9%,45.1
O=c1c2ccccc2c(-c2cccc(C(F)(F)F)c2)nn1-c1ccccc1,-4.3%,-15.6%,3.0%,-7.1%,7.2%,x
CCn1cnc2c1c(=O)n(CC(=O)Nc1ccc(C(N)=O)cc1)c(=O)n2Cc1ccccc1,-8.1%,-7.3%,3.0%,4.6%,2.4%,x
COc1ccc2[nH]c3c(NCCN(C(C)C)C(C)C)ncnc3c2c1,5.0%,-25.8%,-3.9%,-9.1%,3.7%,21.7
O=C(NCc1ccc(F)cc1)N[C@@H](Cc1ccccc1)C(=O)O,-0.1%,-0.1%,2.9%,5.1%,1.4%,-126.9*
N#C/C(=C\c1ccco1)c1nc2ccccc2s1,-8.9%,-27.2%,3.3%,u,10.9%,u

# Compound activity as filed in PubChem.
